Compounds with a hit are over-represented: about 5.3% of the library has one in this group of screens.
FBPA coupling cs – qHTS Assay for Inhibitors of Fructose-1,6-bisphosphate Aldolase from Giardia Lamblia: Coupling assay counterscreen; coupling enzyme system counterscreen, AmpLite Red fluorescence; activity change, negative = inhibition, % at 58.2 µM, hits read low; actives 0.67% (n = 290,000); AID 2472, 2010; in the data active = activity change below about -30%
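Counterscreen of the coupled detection system alone, without aldolase: glyceraldehyde-3-phosphate coupling enzymes plus AmpLite Red readout. Compounds at 57.5 uM final, 10 min RT preincubation, 20 min RT reaction, fluorescence 525/598 nm.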
Sfp inh – qHTS Assay for Inhibitors of Bacillus subtilis Sfp phosphopantetheinyl transferase (PPTase) | 4'-phosphopantetheinyl transferase ffp (Bacillus subtilis), Q9F4F7 | Biochemical Sfp PPTase activity, qHTS | Potency, µM, without a hit: largest response in the series, negative = inhibition, usual class: inhibitors | actives 3.5% (n = 310,000) | AID 1490, 2009;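 also: the enzyme is Sfp with the accession as filed and its product quenches rhodamine fluorescence; potency is read from the fitted curve at half-maximal effect; 0% = enzyme reaction without inhibitor and -100% = no enzyme wells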
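Sfp 15 nM + cpd, 15 min RT; start w/ rhodamine-CoA 5 uM, BHQ-2-YbbR 12.5 uM (final); 50 mM Hepes pH 7.6, 10 mM MgCl2, 0.01% NP-40, 0.01% BSA; read 525/598 nm at 0 and 30 min.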
JMJD2E inh – qHTS Assay for Inhibitors of Human Jumonji Domain Containing 2E (JMJD2E); Lysine-specific demethylase 4E (Homo sapiens), B2RXH2; JMJD2E catalytic domain, FDH-coupled NADH fluorescence (FDH is formaldehyde dehydrogenase); Potency, µM (top dose mostly 57.1 µM), for the others: top-dose activity change, negative = inhibition, most hits filed as inhibitors; actives 1.6% (n = 230,000); AID 2147, 2009; active = well fitted inhibition curve with a large enough effect, not every such curve was filed as active; inconclusive = small, poorly fitted or top-dose-only effect, or another doubt; inactive = no such curve, though single readings can be large or run the other way;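 also: potency is read from the fitted curve at half-maximal effect; 0% = wells with enzyme and -100% = buffer wells without enzyme; nearly all actives have a fitted effect of over 50% in size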
Target sequence (B2RXH2 1-337 limits assumed): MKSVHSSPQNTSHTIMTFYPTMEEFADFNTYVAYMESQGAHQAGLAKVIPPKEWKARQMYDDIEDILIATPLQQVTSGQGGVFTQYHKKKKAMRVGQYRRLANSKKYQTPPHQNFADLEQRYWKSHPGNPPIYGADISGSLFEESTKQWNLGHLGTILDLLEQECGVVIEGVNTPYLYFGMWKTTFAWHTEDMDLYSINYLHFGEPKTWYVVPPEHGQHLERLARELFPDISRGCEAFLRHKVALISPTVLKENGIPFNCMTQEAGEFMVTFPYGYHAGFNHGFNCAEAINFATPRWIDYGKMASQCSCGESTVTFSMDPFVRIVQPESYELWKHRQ
Tau fibril FP – qHTS for Inhibitors of Tau Fibril Formation, Fluorescence Polarization | Microtubule-associated protein tau (Homo sapiens), P10636 | Potency, µM (top dose mostly 57.7 µM), for the others: at the highest dose activity, negative = inhibition, actives largely listed as inhibitors | K18 P301L tau heparin fibrillization, Alexa594 FP, 6 h | actives 0.39% (n = 280,000) | AID 1468, 2008; also: potency is read from the fitted curve at half-maximal effect; nearly all actives have a fitted effect of over 55% in size
Target sequence (P10636 561-689 P618L limits assumed): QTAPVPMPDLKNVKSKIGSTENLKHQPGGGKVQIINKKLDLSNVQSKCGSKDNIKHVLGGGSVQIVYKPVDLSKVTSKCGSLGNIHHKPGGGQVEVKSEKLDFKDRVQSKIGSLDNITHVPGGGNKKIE
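Read-out: fluorescence polarization of Alexa 594-labeled tau (0.24 uM), 555 nm excitation, 632 nm emission. Mixtures held 15 uM unlabeled K18 P301L, compound and 20 uM heparin, pH 7 acetate buffer, incubated 6 hr at 37 C.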
Tau fluor cs – Counterscreen qHTS for Inhibitors of Tau Fibril Formation, Fluorescence Polarization; actives 0.93% (n = 280,000); AID 1463, 2008; Potency, µM (titrated, usually from 57.7 µM), for inactives: at the top dose activity change, negative = decrease; tau K18 P301L Alexa594 fluorescence, heparin fibrillization; also: potency is read from the fitted curve at half-maximal effect; nearly all actives have a fitted effect of over 55% in size
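Human K18 P301L tau (15 uM unlabeled plus 0.24 uM Alexa 594-labeled, final) in 100 mM sodium acetate pH 7 was mixed with compound and 20 uM heparin and incubated 6 hr at 37 C.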
Tau fibril ThT – qHTS for Inhibitors of Tau Fibril Formation, Thioflavin T Binding; Microtubule-associated protein tau (Homo sapiens), P10636; recombinant tau K18 P301L (four-repeat tau fragment), heparin-induced fibrillization, ThT fluorescence; Potency, µM (titrated, usually from 57.4 µM), for inactives: top-dose activity, negative = inhibition, most hits filed as inhibitors; actives 2.1% (n = 270,000); AID 1460, 2008; also: potency is read from the fitted curve at half-maximal effect; nearly all actives have a fitted effect of over 55% in size
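K18 P301L tau (15 uM + 0.24 uM Alexa 594-tagged), heparin 20 uM, NaOAc pH 7, 6 h 37 C; ThT 30 uM, 1 h RT, ex 450/em 510 nm.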
Starred values were filed as active, the others as inactive; ? = inconclusive; / = not tested or not shown; [ ] = another dose, or the depositor's remark. Unless noted, calls follow the shape of the dose curve; as a rule, active = well fitted curve in the direction sought with a large enough effect; inconclusive = small, poorly fitted or top-dose-only effect, or another doubt; inactive = no such curve, though single readings can be large; an effect the other way counts as inactive or inconclusive. Unless noted, % is scaled to controls: 0 for no effect and ±100 for the full control effect.

SMILES | FBPA coupling cs | Sfp inh | JMJD2E inh | Tau fibril FP | Tau fluor cs | Tau fibril ThT
O=C(Nc1ccc(C(=O)OCc2cc(=O)n3c4c(sc3n2)CCCC4)cc1)c1ccc(F)cc1 | / | / | / | -9% | -23% | 18%
CN(C)c1ccc(NC(=O)Nc2csc3ccccc23)cc1 | 4 | 19% | -6% | -13% | 7.1µM*[quencher] | 3.5µM*
COC(=O)c1cc(O)cc(OC)c1Oc1cc(C)cc(O)c1C(=O)O | -13 | 56µM* | ? | -10% | -17% | ?
O=c1[nH]c2c(s1)C(c1cccnc1)C1C3CCC(C3)C1S2 (stereo unspecified) | 6 | 12% | -4% | -3% | -23% | /
COC(=O)c1cc(N2C(=O)C3C(C2=O)C2(C)C=CC3(C)O2)ccc1Cl (stereo unspecified) | 7 | 7.9µM* | 2% | -15% | -12% | ?
CC(C)OCCCNC(=O)CN1C(=O)c2ccccc2Sc2ncccc21 | / | / | / | 8% | 5% | 10%
CCCC/C=C/[C@H](c1ccccc1)[C@H](CO)Cc1cnc2ccccc2c1 | 3 | 1% | / | / | / | /
CCOC(=O)C1CCN(Cc2ccc(O)c3ncccc23)CC1 | -8 | 11% | 8.9µM* | -4% | -30% | ?
Cc1ccc(-c2ccccc2)n1-c1ccc(C(=O)O)cc1 | 17 | 71µM* | -5% | 0% | -5% | ?
CC1=NN(C(N)=S)C(=O)C1N=Nc1ccc(O)cc1 (stereo unspecified) | -1 | 14µM* | ? | -10% | -17% | 13µM*
S=c1[nH]nc(-c2cc(-c3ccccc3)n[nH]2)n1/N=C/c1c(Cl)cccc1Cl | 0 | 40µM* | -21% | 2% | ? | ?
Cc1oc(-c2ccc(Cl)cc2)cc1-c1nn2c(-c3ccoc3C)nnc2s1 | -12 | 10µM* | -1% | 11% | 16% | -9%
Cc1nc2ccccc2c(=O)n1/N=C/c1c(O)ccc2ccccc12 | -18 | 0% | -14% | 16% | ? | ?
CC(=O)Nc1ccc(SCC(CC(C)C)N2CCN(CCc3ccccc3)CCC2=O)cc1 (stereo unspecified) | 1 | -22% | / | / | / | /
COc1ccccc1C(=O)Nc1nc(-c2ccc3c(c2)OCCO3)cs1 | 1 | -1% | ? | -27% | ? | -18%
O=S(=O)(c1cccc(-c2nnco2)c1)N1CCOCC1 | 0 | 6% | 2% | 1% | 1% | -2%
Cc1cc(C)n(CCNC(=O)c2cc(COc3ccc(F)cc3Cl)on2)n1 | -3 | -13% | -1% | -3% | -13% | -15%
O=C(ONc1ccc(N=NC(=O)c2ccccc2O)cc1)c1ccccc1 | -1 | -15% | -28% | 1% | ? | 4.5µM*
CCOc1ccc(NC(=S)NNc2ccnc3cc(Cl)ccc23)cc1 | 0 | 20µM* | -8% | -4% | ? | 13µM*
Cc1cccc(N2C(=O)CC(Sc3ccccc3C(=O)O)C2=O)c1 (stereo unspecified) | 1 | 56µM* | 3% | -2% | 1% | ?
C=COCCn1c(=N)n(CCC)c2ccccc21 | 2 | 21% | ? | 28µM* | ? | -4%
CC(C)(C)C1=Nn2c(nnc2-c2ccccc2F)SC1 | 5 | 19% | 2% | 1% | 2% | -3%
CCc1ccc(OCC(=O)NC(NC(=S)Nc2ccccc2C)C(Cl)(Cl)Cl)cc1 (stereo unspecified) | 4 | 29% | -6% | 5% | 5% | 6%
CCn1c(CNC(=O)c2ccco2)nnc1SCC(=O)c1ccc(F)cc1 | 0 | 17% | / | / | / | /
CCOC(=O)c1cnc(SCC(=O)c2ccc(C)cc2)nc1N | -1 | 6% | 1% | -16% | -13% | -18%
SMILES | FBPA coupling cs | Sfp inh | JMJD2E inh | Tau fibril FP | Tau fluor cs | Tau fibril ThT
CSc1nc2ccc(NS(=O)(=O)c3c(Cl)cccc3Cl)cc2s1 | -17 | ? | 2% | -3% | 10µM*[quencher] | ?
CC(=O)c1ccc(NC(=O)Nc2ccc3c(c2)N(C)C(=O)CS3)cc1 | 1 | -16% | 5% | -3% | 13µM*[quencher] | ?
CCOC(=O)c1sc(NC(=O)c2ccco2)c(C#N)c1C | -1 | -16% | -21% | 7% | -16% | -18%
CN(C)c1cc(NC(=O)CNC(C)(C)C)c2ccccc2n1 | 1 | 79µM* | ? | -1% | 3% | /
Cc1cccc(C)c1OCc1cc(=O)n2c3c(sc2n1)CCCC3 | / | / | / | 1% | -11% | ?
CCOC(=O)c1ccc2c(c1)nc(SCC(=O)c1ccco1)n2CC | -5 | 50µM* | 0% | 4% | -14% | ?
CCOc1ccccc1N1CCN(c2nc(N)c(C#N)c(CC#N)c2C#N)CC1 | -9 | 16µM* | ? | -7% | ? | ?
Cc1ccc(S(=O)(=O)/N=C2/C=C(Sc3ncn[nH]3)C(=O)c3ccccc32)cc1 | -55* | 3.2µM* | 4µM* | 14µM* | ? | 3.5µM*
CCOC(=O)CN=C1CC(C)(C)CC2=C1Sc1ncnc(N(C)C)c1N2 | -47* | 10µM* | ? | -19% | ? | 16µM*
CCOC(=O)C1=C(N)Oc2ccc(Br)cc2[C@@H]1[C@@H](C#N)C(=O)OCC | 0 | -5% | 4% | 5% | 1% | -16%
CCCCCCCC/C=C\CCCCCCCC(=O)N[C@H](CO)Cc1ccc(O)cc1 | -8 | 14% | / | / | / | /
CCOc1ccc(NC(=O)c2cc3sc(Cl)cc3n2CC)cc1 | / | / | / | -5% | -11% | ?
CCCCC/C=C\C/C=C\C/C=C\CCCCC(=O)NCCCC(=O)O | 3 | 26% | -1% | -3% | -15% | -11%
Cc1ccc(C(=O)CSC2=C(C#N)C(c3ccco3)C3=C(CC(C)(C)CC3=O)N2)cc1 (stereo unspecified) | 1 | -28% | -9% | 8% | -23% | ?
